# Source: PubChem
# Hits are enriched below; roughly 4.2% of the tested compounds scored in any of these assays.
# 12-LOX inh = inhibitors of human 12S-lipoxygenase ALOX12 | purified 12hLO, xylenol orange hydroperoxide absorbance | 580,000 compounds, 1.1% hits | AID 1671190 | P18054 | Potency, µM (top dose mostly 108 µM), inactives show at the highest dose activity change, negative = inhibition, actives largely listed as inhibitors
# Target sequence (P18054 whole entry, looked up): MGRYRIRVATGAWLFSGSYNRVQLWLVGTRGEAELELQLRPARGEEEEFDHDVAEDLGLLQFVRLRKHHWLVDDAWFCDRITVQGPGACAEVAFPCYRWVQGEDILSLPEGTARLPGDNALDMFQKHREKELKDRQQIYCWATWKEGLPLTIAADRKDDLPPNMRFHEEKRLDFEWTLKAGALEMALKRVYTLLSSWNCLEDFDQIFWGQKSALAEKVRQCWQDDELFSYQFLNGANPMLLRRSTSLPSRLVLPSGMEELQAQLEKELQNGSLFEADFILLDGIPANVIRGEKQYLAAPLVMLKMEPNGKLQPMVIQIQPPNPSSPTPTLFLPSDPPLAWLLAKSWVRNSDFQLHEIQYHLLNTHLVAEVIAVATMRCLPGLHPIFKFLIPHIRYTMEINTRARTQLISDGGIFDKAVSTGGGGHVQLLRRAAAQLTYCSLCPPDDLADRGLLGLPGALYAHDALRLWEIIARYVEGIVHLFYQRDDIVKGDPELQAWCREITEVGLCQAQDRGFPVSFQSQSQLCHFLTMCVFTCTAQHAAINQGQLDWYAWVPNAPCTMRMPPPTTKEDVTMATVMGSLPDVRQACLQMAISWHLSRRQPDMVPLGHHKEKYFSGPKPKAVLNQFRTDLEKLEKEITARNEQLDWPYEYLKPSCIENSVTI
#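 Purified human 12hLO (150 nM final) in 25 mM Hepes, 0.01% Triton X-100, pH 7.0 was preincubated 15 min at room temperature with compound. Then 40 uM arachidonic acid was added, 30 min. Hydroperoxide was read by Fe-XO absorbance ratio 573/405 nm.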
# PLK1 PBD inh = PLK1 (human) polo-box domain binding inhibition. Plk1 PBD binding of FITC phosphopeptide, fluorescence polarization. 360,000 compounds, 2.8% hits. Potency, µM, for the others: max response, negative = inhibition, most hits filed as inhibitors. P53350; note: series mostly up to about 57 µM; nearly all actives have a fitted effect of over 65% in size
# Sfp inh = blocks B. subtilis Sfp PPTase activity; Q9F4F7; Biochemical Sfp PPTase activity, qHTS; Potency, µM, without a hit: largest response in the series, negative = inhibition, usual class: inhibitors; 310,000 compounds, 3.5% hits;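 note: the enzyme is Sfp with the accession as filed and its product quenches rhodamine fluorescence; 0% = enzyme reaction without inhibitor and -100% = no enzyme wells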
#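 After 15 min at room temperature with compound, 15 nM Sfp received 5 uM rhodamine-CoA plus 12.5 uM BHQ-2-ybbR (50 mM Hepes pH 7.6, 10 mM MgCl2). Rate came from the fluorescence difference over 30 min, ex 525/em 598 nm.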
# VDR inh = inhibitors of human vitamin D receptor; P11473; VDR-SRC2-3 peptide fluorescence polarization, 2 h; Potency, µM, for the others: max response, negative = inhibition, actives largely listed as inhibitors; 400,000 compounds, 0.93% hits
#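 FP read-out; VDR + SRC2-3 coactivator peptide; 23 nl compound by pintool; 2 h RT incubation; reagents held at 4 deg C, protected from light.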
# * marks the source's active call; other numbers are inactive results; u = inconclusive; x = no result shown; ! = not active in a repeat; [ ] = remark or other dose. Calls come from the whole dose curve; as a rule, active = well fitted curve in the direction sought with a large enough effect; inconclusive = small, poorly fitted or top-dose-only effect, or another doubt; inactive = no such curve, though single readings can be large; an effect the other way counts as inactive or inconclusive. Unless noted, % is set by controls: 0 for no effect and ±100 for the full control effect; potency is the fitted concentration of half-maximal effect.
SMILES,12-LOX inh,PLK1 PBD inh,Sfp inh,VDR inh
CCCCN1C(=O)NC(c2ccc(OC)cc2)C(C(=O)OCc2ccccc2)=C1C (stereo not given),-18%,-5%,1%,-2%
COc1ccc(OCCn2cc(/C=N/NC(=O)c3ccncc3)c3ccccc32)cc1,-22%,4%,-13%,-5%
CCCC(=O)NCCCCNC(=O)CCC,399%,-13%,12%,-2%
Nc1scc2c(C(=O)O)nn(-c3ccccc3)c(=O)c12,-20%,x,x,u
O=C(O)c1cccc(NC2=C(Cl)C(=O)c3ccccc3C2=O)c1,u,17µM*,25µM*,u
O=S(=O)([N-]c1nc2ccccc2nc1-[n+]1ccc(-c2ccncc2)cc1)c1ccccc1,-24%,17µM*,11%,8%
O=C(COC(=O)c1ccc(O)cc1O)c1ccc(Cl)cc1,45µM*,-8%,x,1%
COCCn1c(C)cc(C(=O)CSc2nc(C)c(C)c(C)n2)c1C,-8%,u,40µM*,-7%
COc1cc(C(c2c(C)[nH][nH]c2=O)c2c(C)[nH][nH]c2=O)cc(Br)c1OC,0%,27µM*,-24%,u
O=C(O)COc1ccc(C=C2SC(=S)N(c3ccccc3)C2=O)cc1,-24%,-10%,x,-12%
COc1cc(OC)cc(N2CC(C)(C)C2=O)c1,-7%,21µM*,14%,-24%
CCN1CCN(C(=S)c2ccc(SC)cc2)CC1,-15%,19µM*,28µM*,u
Oc1nc(-c2ccc(Br)cc2)n2ccncc12,-27%,-16%,56µM*,-15%
CCCn1ncc(CN2CCCC23CCN(c2ncccn2)CC3)c1C,32%,x,x,x
Cc1ccc(C(=O)O)cc1N1C(=O)c2cccc3c([N+](=O)[O-])ccc(c23)C1=O,5µM*,u,-19%,-14%
O=S(=O)(c1ccc(NC(=S)N/N=C/c2ccc(O)c(O)c2)cc1)N1CCOCC1,u,-17%,-4%,0%
Cc1noc(C)c1C(=O)N1CCC[C@@]2(CCN(Cc3ccccc3)C2)C1,-15%[57.4 µM],x,26%,1%
Cc1cc(C(=O)CCl)c(C)n1CCc1ccc(Cl)cc1,u,u,-30%,18µM*
Cc1ccccc1-n1c(=O)cc(N2CCc3ccccc32)[nH]c1=O,-15%,-19%,56µM*,-6%
COc1cc(/C=N/Nc2nn3cnnc3c3ccccc23)ccc1O,0%,2%,40µM*,-2%
CC(C)c1ccc2oc(=O)cc(-c3oc4ccccc4c3N)c2c1,-2%,x,x,x
O=C(c1ccc(-n2cnnn2)cc1)N1CCOCC1,6%,-5%,-2%,1%
C(=N/Nc1nccs1)/c1cccnc1,-4%,-6%,50µM*,15%
CN(C)/C=C/c1c([N+](=O)[O-])c2ccc(O)cc2n1-c1ccccc1,13%,0%,2.5µM*,u
CCOC(=O)N1CCN(C(=O)CSc2nnc(C3COc4ccccc4O3)o2)CC1 (stereo not given),17%[57.4 µM],-29%,10%,-14%
SMILES,12-LOX inh,PLK1 PBD inh,Sfp inh,VDR inh
O=C1NN(c2ccc(F)cc2)C(=O)/C1=C/c1cccs1,u,-28%,10%,u
Cc1cccc(C(=O)NC(=S)NNC(=O)Cc2ccccc2)c1,45µM*,-10%,13%,20%
CCOC(=O)c1cnc2ccc(OC)cc2c1Nc1ccc2c(c1)OCCO2,-29%,-4%,-10%,33%
CCC(=O)N1c2ccc(S(=O)(=O)CCC(=O)NCc3ccc4c(c3)OCO4)cc2CC1C (stereo not given),0%,24µM*,-7%,u
COc1cc(C)cc(C(=O)C=Cc2ccccc2)c1O,-2%,u,x,u
Cc1ccc(C(=O)N2CCC3(CC2)NC(=O)N(c2cccc(Cl)c2)N3)c(C)c1,1.4µM*,x,x,x
O=C(CNc1ccc(Br)cc1)c1ccc(O)cc1,u,u,40µM*,3%
CC1CCC(Nc2ccc3cc(S(=O)(=O)N4CCCC4)ccc3n2)CC1 (stereo not given),8.9µM*,x,x,x
Cc1[nH][nH]c(=O)c1C(c1ccc(F)cc1)c1c(C)[nH][nH]c1=O,4%,u,8%,-19%
COc1cc(C(C(=O)NC2CCCCC2)N(C(=O)Cc2c[nH]c3ccccc23)c2ccccc2C)cc(OC)c1OC (stereo not given),-16%,4%,-5%,14%
O=[N+]([O-])c1ccc(COc2ccccc2CN2CCCC2)cc1,u,-10%,x,-5%
CNC(=S)N/N=C1\CC(c2ccccc2)Oc2ccccc21 (stereo not given),40µM*,-7%,30%,-19%
C=CCc1cc(OC)ccc1OCC(O)CN1CCN(c2ccc(OC)cc2)CC1 (stereo not given),35µM*!,-1%,-11%,1%
CC1=C(C(=O)O)N2C(=O)C(NC(=O)c3nn(C)cc3Cl)C2SC1 (stereo not given),u,27µM*,40µM*,-11%
Cc1conc1NC(c1cccs1)c1ccc2cccnc2c1O (stereo not given),x,x,50µM*,x
CCc1nc2c(OCc3ccccc3C)cccn2c1N(C)C(=O)C1CC1,-1%,4%,x,x
CCOC(=O)C1=C(C)N(CC)C(=S)NC1c1ccc(Cl)cc1 (stereo not given),u,-7%,-5%,-13%
CNc1nc2[nH]c(=O)c3c(c2s1)OC(N)=C(C#N)C3c1cccc(F)c1 (stereo not given),-19%,7%,79µM*,-5%
O=C(CSc1nc2ccccc2s1)Nc1ccc2c(c1)oc1ccccc12,-12%,-12%,-1%,2%
Cc1cc(NC(=O)C2CCCN(S(=O)(=O)c3cccc4nonc34)C2)ccc1Br (stereo not given),8%,x,x,-11%
Cc1cc(C(=O)Nc2nnc(C(F)(F)F)s2)no1,-4%,-4%,23%,9%
NCc1ccc(OCc2cccc(F)c2)cc1,-8%,x,x,x
CC(=O)Nc1ccc(SC(C)C(=O)NC(N)=O)cc1 (stereo not given),-45%,24µM*,-6%,-20%
CCc1cccc(C)c1NC(=O)c1cccc(N(C)C)c1,22µM*,-8%,56µM*,-17%
COc1cc(Br)cc(CNc2ccc(F)c([N+](=O)[O-])c2)c1O,u,-2%,25µM*,20%
SMILES,12-LOX inh,PLK1 PBD inh,Sfp inh,VDR inh
O=C(N/N=C/c1ccccc1Cl)c1ccncc1,0%,-12%,5%,-21%
COCCN(C(=O)COC(=O)/C=C/c1ccc2ccccc2n1)c1c(N)n(Cc2ccccc2)c(=O)[nH]c1=O,u,-2%,0%,-19%
Cc1cc(C)c(C(=O)N(CC2CCN(C3Cc4ccccc4C3)CC2)CC2CCCO2)o1 (stereo not given),17%,x,x,x
O=C(O)c1ccc(N/N=C/c2ccc(-c3ccccc3)cc2)cc1,u,27µM*,-13%,-15%
CNC(=S)Nc1ccc([N+](=O)[O-])cc1C,u,-18%,-19%,-2%
CNC(=S)N/N=C/c1ccc(C(C)C)cc1,-21%,3µM*,x,-12%
CNc1cnn(-c2ccccc2)c(=O)c1Cl,3%,11µM*,21%,-19%
Cc1ccc(NC(=O)c2ccc(-c3ccccc3)s2)cc1,-26%,x,x,1%
O=C(N/N=C/c1coc2ccc(Cl)cc2c1=O)c1cc(O)cc(O)c1,45µM*,27µM*,16%,-6%
Cc1ccc(C2CC(c3cccs3)=NN2S(=O)(=O)c2ccc(C)cc2)cc1 (stereo not given),-13%,17%,-6%,-8%
COc1cc(F)cc(-c2ccc(COc3ccc4c(cnn4CCC(=O)O)c3)cc2)c1,28µM*,x,x,x
COC(=O)C1=CC(=O)C=C(OC)[C@@]12Oc1cc(C)cc(OC)c1C2=O,4.5µM*,x,x,x
CCOCc1ccc(CNC(=O)/C=C/c2ccc(C)o2)cc1,-48%,x,x,x
Cc1nn(C)c(C(=O)Sc2cccc(Cl)c2)c1[N+](=O)[O-],u,4.2µM*,-29%,40µM*
O=S(=O)(NC1CCCCC1N1CCN(c2cccc(Cl)c2)CC1)c1ccccc1 (stereo not given),x,-23%,3%,10%
